# This excerpt belongs to a sample that is enriched for the strongest signals.
# B1: Flo11 (Saccharomyces cerevisiae), P08640 (protein)
# chain: MQRPFLLAYLVLSLLFNSALGFPTALVPRGSSEGTSCNSIVNGCPNLDFNWHMDQQNIMQYTLDVTSVSWVQDNTYQITIHVKGKENIDLKYLWSLKIIGVTGPKGTVQLYGYNENTYLIDNPTDFTATFEVYATQDVNSCQVWMPNFQIQFEYLQGSAAQYASSWQWGTTSFDLSTGCNNYDNQGHSQTDFPGFYWNIDCDNNCGGTKSSTTTSSTSESSTTTSSTSESSTTTSSTSESSTTTSSTSESSTSSSTTAPATPTTTSCTKEKPTPPTTTSCTKEKPTPPHHDTTPCTKKKTTTSKTCTKKTTTPVPTPSSSTTESSSAPVPTPSSSTTESSSAPVTSSTTESSSAPVPTPSSSTTESSSAPVTSSTTESSSAPVTSSTTESSSAPVPTPSSSTTESSSAPVTSSTTESSSAPVTSSTTESSSAPVTSSTTESSSAPVTSSTTESSSAPVPTPSSSTTESSSAPVTSSTTESSSAPVPTPSSSTTESSSAPVTSSTTESSSAPVPTPSSSTTESSSAPAPTPSSSTTESSSAPVTSSTTESSSAPVPTPSSSTTESSSTPVTSSTTESSSAPVPTPSSSTTESSSAPVPTPSSSTTESSSAPAPTPSSSTTESSSAPVTSSTTESSSAPVPTPSSSTTESSSAPVPTPSSSTTESSSAPVPTPSSSTTESSSAPVTSSTTESSSAPVTSSTTESSSAPVPTPSSSTTESSSAPVPTPSSSTTESSSAPVPTPSSSTTESSSAPVTSSTTESSSAPVPTPSSSTTESSSAPVPTPSSSTTESSSAPVPTPSSSTTESSVAPVPTPSSSSNITSSAPSSTPFSSSTESSSVPVPTPSSSTTESSSAPVSSSTTESSVAPVPTPSSSSNITSSAPSSIPFSSTTESFSTGTTVTPSSSKYPGSQTETSVSSTTETTIVPTKTTTSVTTPSTTTITTTVCSTGTNSAGETTSGCSPKTVTTTVPTTTTTSVTTSSTTTITTTVCSTGTNSAGETTSGCSPKTITTTVPCSTSPSETASESTTTSPTTPVTTVVSTTVVTTEYSTSTKPGGEITTTFVTKNIPTTYLTTIAPTPSVTTVTNFTPTTITTTVCSTGTNSAGETTSGCSPKTVTTTVPCSTGTGEYTTEATTLVTTAVTTTVVTTESSTGTNSAGKTTTGYTTKSVPTTYVTTLAPSAPVTPATNAVPTTITTTECSAATNAAGETTSVCSAKTIVSSASAGENTAPSATTPVTTAIPTTVITTESSVGTNSAGETTTGYTTKSIPTTYITTLIPGSNGAKNYETVATATNPISIKTTSQLATTASASSVAPVVTSPSLTGPLQSASGSAVATYSVPSISSTYQGAANIKVLGNFMWLLLALPVVF
# Columns and labels:
# Assay in all cases: glycan array binding signal (z-score within array); higher = stronger binding
# Settings in all cases: glycan notation: IUPAC condensed, linker removed
# [1] = target: Fuc(a1-2)Gal(b1-3)GalNAc(b1-3)Gal
# How it was run: (§1)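 Glycan array binding is given as a within-array Z-score, which can be read as non-binding when negative. The arrays, 3228 of them, came from the Consortium for Functional Glycomics database and were retained only where the protein sequence was available. Z-scores were averaged across arrays of the same protein sequence at different concentrations or buffers and across linkers.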
# [2] = target: Fuc(a1-2)Gal(b1-3)GlcNAc(b1-2)Man(a1-3)[Fuc(a1-2)Gal(b1-3)GlcNAc(b1-2)Man(a1-6)]Man(b1-4)GlcNAc(b1-4)[Fuc(a1-6)]GlcNAc
# How it was run: as §1
# [3] = target: Fuc(a1-2)Gal(b1-4)GlcNAc(b1-3)GalNAc
# How it was run: as §1
# [4] = target: Fuc(a1-2)Gal(b1-4)[Fuc(a1-3)]GlcNAc(b1-3)GalNAc
# How it was run: as §1
# [5] = target: Fuc(a1-2)[Gal(a1-3)]Gal(b1-3)GlcNAc
# How it was run: as §1
# [6] = target: Fuc(a1-2)[Gal(a1-3)]Gal(b1-3)GlcNAc(b1-2)Man(a1-3)[Fuc(a1-2)[Gal(a1-3)]Gal(b1-3)GlcNAc(b1-2)Man(a1-6)]Man(b1-4)GlcNAc(b1-4)GlcNAc
# How it was run: as §1
# [7] = target: Fuc(a1-2)[Gal(a1-3)]Gal(b1-4)[Fuc(a1-3)]Glc
# How it was run: as §1
# [8] = target: Fuc(a1-2)[GalNAc(a1-3)]Gal(b1-4)GlcNAc
# How it was run: as §1
# [9] = target: Fuc(a1-4)GlcNAc
# How it was run: as §1
# [10] = target: Gal(a1-3)Gal(b1-3)GlcNAc(b1-2)Man(a1-3)[Gal(a1-3)Gal(b1-3)GlcNAc(b1-2)Man(a1-6)]Man(b1-4)GlcNAc(b1-4)GlcNAc
# How it was run: as §1
# [11] = target: Gal(a1-3)Gal(b1-3)[Fuc(a1-4)]GlcNAc(b1-2)Man(a1-3)[Gal(a1-3)Gal(b1-3)[Fuc(a1-4)]GlcNAc(b1-2)Man(a1-6)]Man(b1-4)GlcNAc(b1-4)GlcNAc
# How it was run: as §1
# [12] = target: Gal(a1-4)GlcNAc
# How it was run: as §1
# [13] = target: Gal(a1-6)Glc
# How it was run: as §1
# [14] = target: Gal(b1-3)Gal(b1-4)GlcNAc
# How it was run: as §1
# [15] = target: Gal(b1-3)[Fuc(a1-4)]GlcNAc(b1-2)Man(a1-3)[Gal(b1-3)[Fuc(a1-4)]GlcNAc(b1-2)Man(a1-6)]Man(b1-4)GlcNAc(b1-4)GlcNAc
# How it was run: as §1
# [16] = target: Gal(b1-3)[Fuc(a1-4)]GlcNAc(b1-3)Gal(b1-3)[Fuc(a1-4)]GlcNAc
# How it was run: as §1
# [17] = target: Gal(b1-3)[GlcNAc(b1-6)]GalNAc
# How it was run: as §1
# [18] = target: Gal(b1-4)GlcNAc(b1-3)Gal(b1-4)[Fuc(a1-3)GlcNAc(b1-6)]Gal(b1-4)Glc
# How it was run: as §1
# [19] = target: Gal3S(b1-4)Glc
# How it was run: as §1
# [20] = target: Gal6S(b1-4)GlcNAc6S
# How it was run: as §1
# [21] = target: GalNAc(b1-3)GalNAc
# How it was run: as §1
# [22] = target: GalNAc(b1-4)GlcNAc(b1-2)Man(a1-3)[GalNAc(b1-4)GlcNAc(b1-2)Man(a1-6)]Man(b1-4)GlcNAc(b1-4)GlcNAc
# How it was run: as §1
# [23] = target: GlcNAc(a1-4)Gal(b1-4)GlcNAc(b1-3)Gal(b1-4)GlcNAc
# How it was run: as §1
# [24] = target: GlcNAc(a1-4)Gal(b1-4)GlcNAc(b1-3)Gal(b1-4)[Fuc(a1-3)]GlcNAc(b1-3)Gal(b1-4)[Fuc(a1-3)]GlcNAc
# How it was run: as §1
# [25] = target: GlcNAc(b1-2)Man(a1-3)[GlcNAc(b1-2)Man(a1-6)]Man(b1-4)GlcNAc(b1-4)[Fuc(a1-6)]GlcNAc
# How it was run: as §1
# [26] = target: GlcNAc(b1-2)[GlcNAc(b1-4)]Man(a1-3)[GlcNAc(b1-4)][GlcNAc(b1-2)[GlcNAc(b1-6)]Man(a1-6)]Man(b1-4)GlcNAc(b1-4)GlcNAc
# How it was run: as §1
# [27] = target: GlcNAc(b1-4)GlcNAc
# How it was run: as §1
# [28] = target: Man(a1-2)Man(a1-2)Man(a1-3)Man
# How it was run: as §1
# [29] = target: Man(a1-2)Man(a1-3)[Man(a1-2)Man(a1-6)]Man
# How it was run: as §1
# [30] = target: Man(a1-2)Man(a1-6)[Man(a1-3)]Man(a1-6)[Man(a1-2)Man(a1-2)Man(a1-3)]Man(b1-4)GlcNAc(b1-4)GlcNAc
# How it was run: as §1
# [31] = target: Neu5Ac(a2-3)Gal(b1-3)GalNAc6S
# How it was run: as §1
# [32] = target: Neu5Ac(a2-3)Gal(b1-4)GlcNAc6S
# How it was run: as §1
# [33] = target: Neu5Ac(a2-3)Gal(b1-4)[Fuc(a1-3)]GlcNAc(b1-3)Gal(b1-4)GlcNAc
# How it was run: as §1
# [34] = target: Neu5Ac(a2-3)Gal(b1-4)[Fuc(a1-3)]GlcNAc(b1-3)GalNAc
# How it was run: as §1
# [35] = target: Neu5Ac(a2-6)Gal(b1-4)GlcNAc(b1-3)Gal(b1-4)GlcNAc(b1-3)Gal(b1-4)GlcNAc
# How it was run: as §1
# [36] = target: Neu5Ac(a2-6)Gal(b1-4)GlcNAc(b1-3)Gal(b1-4)[Fuc(a1-3)]GlcNAc(b1-3)Gal(b1-4)[Fuc(a1-3)]GlcNAc
# How it was run: as §1
# [37] = target: Neu5Ac(a2-6)Gal(b1-4)GlcNAc6S
# How it was run: as §1
# [38] = target: Neu5Gc(b2-6)Gal(b1-4)GlcNAc
# How it was run: as §1
binder,measurement,setting,value
B1,glycan array binding signal (z-score),[1],4.03
same,glycan array binding signal (z-score),[2],0.319
same,glycan array binding signal (z-score),[3],1.35
same,glycan array binding signal (z-score),[4],5.39
same,glycan array binding signal (z-score),[5],-0.315
same,glycan array binding signal (z-score),[6],-0.389
same,glycan array binding signal (z-score),[7],-0.826
same,glycan array binding signal (z-score),[8],-0.692
same,glycan array binding signal (z-score),[9],0.442
same,glycan array binding signal (z-score),[10],0.723
same,glycan array binding signal (z-score),[11],0.122
same,glycan array binding signal (z-score),[12],-0.72
same,glycan array binding signal (z-score),[13],-0.453
same,glycan array binding signal (z-score),[14],0.164
same,glycan array binding signal (z-score),[15],-0.241
same,glycan array binding signal (z-score),[16],-0.512
same,glycan array binding signal (z-score),[17],-1.34
same,glycan array binding signal (z-score),[18],-1.05
same,glycan array binding signal (z-score),[19],0.09
same,glycan array binding signal (z-score),[20],0.193
same,glycan array binding signal (z-score),[21],-0.184
same,glycan array binding signal (z-score),[22],0.79
same,glycan array binding signal (z-score),[23],6.8
same,glycan array binding signal (z-score),[24],3.01
same,glycan array binding signal (z-score),[25],3.49
same,glycan array binding signal (z-score),[26],0.283
same,glycan array binding signal (z-score),[27],-0.781
same,glycan array binding signal (z-score),[28],7.09
same,glycan array binding signal (z-score),[29],-0.669
same,glycan array binding signal (z-score),[30],-1.08
same,glycan array binding signal (z-score),[31],-0.833
same,glycan array binding signal (z-score),[32],0.179
same,glycan array binding signal (z-score),[33],2.91
same,glycan array binding signal (z-score),[34],3.06
same,glycan array binding signal (z-score),[35],-0.252
same,glycan array binding signal (z-score),[36],0.359
same,glycan array binding signal (z-score),[37],-0.192
same,glycan array binding signal (z-score),[38],0.414

# From the supplement of paper PMC8728848
